SMN2 splice enh: enhancers of SMN2 splice variant expression. HEK293 SMN2-luciferase splicing reporter, luminescence, 30-36 h. Potency, µM (doses to about 46.1 µM), hits mostly activators. 210,000 tested, 2.8% active. AID 1458; also: nearly all actives have a fitted effect of over 55% in size
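HEK293 cells carry an SMN2 minigene-luciferase reporter in which exon 7 inclusion puts luciferase in frame. Cells were seeded at 2000 cells/well, attached for 10-12 hours, then exposed to compounds for 30-36 hours at 37C before ONE-Glo luminescence.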
Rab9 prom act: activators of Rab9 promoter. AID 485297. Potency, µM (doses to about 9.22 µM), usual class: activators. Huh7 Rab9 promoter-luciferase reporter, luminescence, 24 h. 320,000 tested, 2.8% active; also: nearly all actives have a fitted effect of over 60% in size
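Quantitative HTS format; Huh7 Rab9-luciferase reporter cells (1500/well) receive compound 2 h post-plating, incubate 24 h at 37 °C, then get luciferase reagent for 10 min before luminescence reading.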
ELG1 genotoxic: induces genotoxicity in HEK293T cells with luciferase-tagged ELG1; HEK293T ELG1-luciferase reporter, luminescence, 16 h; 330,000 tested, 1.3% active; Potency, µM (series often up to 46 µM), hits mostly activators; also: nearly all actives have a fitted effect of over 60% in size
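Genotoxic stress is detected as increased luminescence from luciferase-tagged ELG1 in HEK293T cells, measured with ONE-Glo after a 16 hr treatment at 37 °C.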
FLuc counter: counter-screen for miR-21 project: firefly luciferase inhibitors or activators | P08659 | purified FLuc, Km substrates, luminescence inhibition | Potency, µM (top dose mostly 57.5 µM), hits mostly inhibitors | 360,000 tested, 6.9% active | AID 588342; also: nearly all actives have a fitted effect of over 55% in size
Target sequence (P08659 whole entry, looked up): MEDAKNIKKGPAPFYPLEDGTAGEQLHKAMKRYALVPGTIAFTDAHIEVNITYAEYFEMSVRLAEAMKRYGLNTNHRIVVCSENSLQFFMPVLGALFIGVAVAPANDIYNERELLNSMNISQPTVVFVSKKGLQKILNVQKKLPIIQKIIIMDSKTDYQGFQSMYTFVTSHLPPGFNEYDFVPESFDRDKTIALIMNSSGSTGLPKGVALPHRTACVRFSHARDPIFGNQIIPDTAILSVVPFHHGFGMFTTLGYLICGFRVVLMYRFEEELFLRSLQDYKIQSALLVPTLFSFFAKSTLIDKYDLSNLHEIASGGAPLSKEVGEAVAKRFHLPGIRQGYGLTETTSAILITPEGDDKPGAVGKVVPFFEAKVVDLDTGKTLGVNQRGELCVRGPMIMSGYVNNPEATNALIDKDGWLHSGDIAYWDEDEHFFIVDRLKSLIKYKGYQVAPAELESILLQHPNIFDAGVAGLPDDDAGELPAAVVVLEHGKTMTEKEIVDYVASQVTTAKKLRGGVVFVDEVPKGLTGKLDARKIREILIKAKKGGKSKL
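Purified P. pyralis luciferase (10nM final) with 10uM D-luciferin and 10uM ATP (Km levels) in 50mM Tris acetate pH 7.5, 10mM Mg acetate, 0.01% Tween-20, 0.05% BSA; qHTS 6-point titration, ~60 µM downward; luminescence read.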
NPC1 prom act: activates the NPC1 promoter | Huh7 NPC1 promoter luciferase reporter, 24 h | Potency, µM (doses to about 9.22 µM), actives largely listed as activators | 320,000 tested, 2.4% active | AID 485313; also: nearly all actives have a fitted effect of over 60% in size
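Luminescence from an NPC1 promoter-driven luciferase reporter in stably transfected Huh7 cells was measured after 24 h compound treatment at 37 °C, followed by 10 min ambient incubation with luciferase detection reagent.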
Numbers stand for hits; - = inactive; ? = inconclusive; . = no result shown; [ ] = another dose, or the depositor's remark. The list is not random: actives were taken first. Their share in the collection is about 7.4%. Calls follow the shape of the dose curve; as a rule, active = well fitted curve in the direction sought with a large enough effect; inconclusive = small, poorly fitted or top-dose-only effect, or another doubt; inactive = no such curve, though single readings can be large; an effect the other way counts as inactive or inconclusive.

SMILES	SMN2 splice enh	Rab9 prom act	ELG1 genotoxic	FLuc counter	NPC1 prom act
Nc1c2c(nc3sc4c(c13)CCCCC4)CCCC2	11µM	?	-	6µM	4µM
O=C1NC(=O)N(c2ccc(F)cc2)C(=O)/C1=C/c1ccsc1	-	-	-	19µM	-
O=c1[nH]c(=S)[nH]c(O)c1N=Nc1ccc(S(=O)(=O)N2CCOCC2)cc1	.	-	-	-	-
COc1ccc(-c2cc(=NCC(=O)O)c3ccccc3o2)cc1	.	-[1.84 µM]	?	-	-
CC(Cc1ccccc1)NC(=O)C(c1ccc(N)cc1)c1ccc(N)cc1 (stereo not given)	.	-	-	-	-
O=C(O)CCn1cc(C=C2C(=O)NC(=O)NC2=O)c(-c2ccc(Br)cc2)n1	-	-	-	-	-
C=CC(N)=O	-	.	.	.	.
CCCC[N+](=O)[O-]	-	.	.	.	.
CN(C)CCCc1cccnc1	-[9.22 µM]	.	.	.	.
O=c1c(O)c(-c2ccc(O)c(O)c2)oc2cc(O)cc(O)c12	-	-	-	?	-
O=C(CN1C(=O)S/C(=C\C=C\c2ccccc2)C1=O)Nc1ccccc1C(=O)O	.	-	-	27µM	-
O=C(/C=C/c1ccccc1)C1C(=O)c2ccccc2C1=O	10µM	2.2µM	-	0.38µM	4µM
CCCCCCOc1ccc(CN2CCN(C)CC2)cc1	-	?	5.8µM	6.7µM	?
C/C=C1/C[N@@+]2(C)CC[C@]34C(=C(C=O)[C@H]1C[C@H]32)Nc1ccccc14	-	.	.	.	.
O=P(Nc1cccnc1)(Oc1ccccc1)Oc1ccccc1	3.98µM	-	-	-	-
CCCCOC(C)=O	-	.	.	.	.
c1ccc(OP(Oc2ccccc2)Oc2ccccc2)cc1	-	.	.	.	.
O=c1[nH]c(=S)[nH]c(O)c1N=Nc1ccc2c(c1)OCO2	-	2.8µM	?	4.8µM	?
CN1CCc2cc3c(c4c2C1Cc1ccccc1-4)OCO3 (stereo not given)	.	6.3µM	-	-	-
COc1ccc(-c2cc(=O)c3cc(OCC(=O)OC(C)C)ccc3o2)cc1	-	.	.	1.9µM	.
O=C(Nc1cccc(Cl)c1)OC1CN2CCC1CC2 (stereo not given)	.	-	-	13µM	-
CN(C)c1ccc(NC(=O)Oc2ccccc2)cc1	-	-	?	3.01µM	-
O=c1cc(-c2ccc(O)c(O)c2)oc2cc(O)cc(O)c12	8.9µM	-	?	24µM	-
O=C1NC(=O)N(c2cccc(Br)c2)C(=O)/C1=C/c1ccsc1	.	-	-	17µM	-
Cc1onc(-c2ccccc2Cl)c1C(=O)OCC(=O)c1ccc2c(c1)OCCO2	-	-	-	4.78µM	-
SMILES	SMN2 splice enh	Rab9 prom act	ELG1 genotoxic	FLuc counter	NPC1 prom act
Nc1ccccc1C(=O)OCC(=O)N1CCc2ccccc21	-	2.5µM	9.2µM	9.5µM	?
CCN(CC)c1ccc(CNc2nc3ccccc3n2C)cc1	.	-	-	?	-
C/C=C/C=O	-	.	.	.	.
O=c1[nH]c(O)c(N=Nc2ccc3c(c2)OCCO3)c(=O)[nH]1	-	-	?	1.5µM	-
O=c1[nH]c(=S)[nH]c(O)c1N=Nc1cc2c(cc1[N+](=O)[O-])OCO2	-	-	-	?	-
O=C(Nc1ccccc1Cl)OC1CN2CCC1CC2 (stereo not given)	.	-	-	-	-
C/C=C/C/C=C/CCC(=O)[C@H]1O[C@H]1C(N)=O	-	.	.	.	.
CC(=O)c1ccc(OC(=O)N(C)c2ccccc2)cc1	16µM	?	?	-	?
CC(Cc1ccccc1)NC(=O)c1ccc(N)cc1 (stereo not given)	.	3.5µM	?	21µM	3.2µM
Cc1cn2c(=O)cc(COC(=O)c3ccccc3F)nc2s1	.	.	.	2.7µM	.
CC(=O)Nc1ccccc1C(=O)OCC(=O)c1ccc2c(c1)OCCO2	.	3.55µM	-	0.757µM	?
CC[C@]1(O)CC(O[C@@H]2CC(N(C)C)C(O)C(C)O2)c2c(cc3c(c2O)C(=O)c2c(O)cccc2C3=O)C1C(=O)OC (stereo not given in full)	0.794µM	.	.	.	.
Cn1c(NN=O)nc2ccccc21	.	-	?	24µM	-
COc1cc2c(cc1OC)[C@]13CC[N@+]4(C)CC5=CCO[C@H]6CC(=O)N2[C@@H]1C6[C@@H]5C[C@]34O (stereo not given in full)	-[9.22 µM]	.	.	.	.
O=C1NC(=O)C(=Cc2ccc(-c3cc(Cl)ccc3[N+](=O)[O-])o2)C(=O)N1	-	-	-	15.1µM	-
COc1c(C(C)(C)C)cc([N+](=O)[O-])c(C)c1[N+](=O)[O-]	-	.	.	.	.
C[C@@H]1CC[C@@]2(OC1)O[C@H]1[C@@H](O)[C@H]3[C@@H]4CC[C@H]5C[C@@H](O[C@@H]6O[C@H](CO)[C@H](O[C@@H]7O[C@H](CO)[C@@H](O)[C@H](O[C@@H]8OC[C@@H](O)[C@H](O)[C@H]8O)[C@H]7O[C@@H]7O[C@H](CO)[C@@H](O)[C@H](O[C@@H]8O[C@H](CO)[C@@H](O)[C@H](O)[C@H]8O)[C@H]7O)[C@H](O)[C@H]6O)[C@H](O)C[C@]5(C)[C@H]4CC[C@]3(C)[C@H]1[C@@H]2C	-	.	.	.	.
CNC(=O)Oc1ccc2c(c1)C(=O)c1ccccc1CO2	-	-	-	10.7µM	-
O=c1[nH]c(=S)[nH]c(O)c1N=Nc1ccc(OC(F)F)cc1	13µM	2µM	?	5.4µM	?
O=C(Nc1ccc(F)cc1)Oc1ccc[nH]c1=O	.	-	-	19µM	-
O=C(O)Cn1cc(/C=C2\C(=O)NC(=O)N(Cc3ccco3)C2=O)c2ccccc21	-	-	-	16.9µM	-
CCc1ccc(CCN2CCCCC2)nc1	-[9.22 µM]	.	.	.	.
c1ccoc1	-	.	.	.	.
COc1cc2[nH]c(=O)n(Cc3ccc(C(=O)NC4CCCC4)cc3)c(=O)c2cc1OC	-	-	?	-	-
CCN(CC)c1ccc(/C=C2/C(=O)NC(=O)N(CC3CCCO3)C2=O)cc1 (stereo not given)	-	-	-	16.9µM	-
SMILES	SMN2 splice enh	Rab9 prom act	ELG1 genotoxic	FLuc counter	NPC1 prom act
CC(=O)Nc1ccccc1C(=O)OCC(=O)Nc1ncccn1	.	-	-	-	-
CC(C)[C@]1(O)[C@@H](OC(=O)c2ccc[nH]2)[C@]2(O)[C@@]3(C)C[C@@]4(O)O[C@@]5([C@H](O)[C@@H](C)CC[C@]35O)[C@]2(O)[C@]41C	-[9.22 µM]	.	.	.	.
O=C1NC(=O)N(c2ccccc2)C(=O)/C1=C\C=C\c1ccccc1	.	-	-	?	-
CC1=C2C(=O)[C@@H]3[C@@H](CC=C4C[C@@H](O)CC[C@@]43C)[C@H]2CC[C@@]12O[C@H]1C[C@H](C)CN[C@H]1[C@@H]2C	-[9.22 µM]	.	.	.	.
O=C(Oc1ccc2cc(Br)ccc2c1)N1CCCCCC1	?	4µM	23µM	6.7µM	?
CCOC(=O)c1sc(=NC(=O)c2ccc(C)c(C)c2)n(C)c1C	-	2µM	11.6µM	?	3.16µM
CC[C@@]1(O)CC(O)c2c(cc3c(c2O)C(=O)c2c(O)ccc(O)c2C3=O)C1C(=O)OC (stereo not given in full)	-	.	.	.	.
c1ccc(C[N+]23CN4CN(CN(C4)C2)C3)cc1	-[9.22 µM]	.	.	.	.
COc1ccc(NC(=O)CCc2nc(C3=CCN(Cc4cccc(C)c4)CC3)no2)c(OC)c1	.	.	.	-	.

Screening data: PubChem, National Center for Advancing Translational Sciences (NCATS)
